Reference: ChEMBL document CHEMBL5724796, “Tm Shift (DSF) assay results for EUbOPEN Chemogenomics Library” (2024)
Several values for one entry are separate records, joined by “and”; a condition that tells them apart may be missing. Equal values may be shown once.

Assays:
Settings in all cases: Compound concentration 20.0 uM
[1] = target: Tyrosine-protein kinase ABL1 (Homo sapiens) (UniProt P00519)
[2] = target: Bromodomain-containing protein 4 (Homo sapiens) (UniProt O60885)
[3] = target: Cyclin-dependent kinase 2 (Homo sapiens) (UniProt P24941)
[4] = target: Casein kinase I isoform delta (Homo sapiens) (UniProt P48730)
[5] = target: Glycogen synthase kinase-3 beta (Homo sapiens) (UniProt P49841)
[6] = target: Mitogen-activated protein kinase 1 (Homo sapiens) (UniProt P28482)
[7] = target: T1, Aurora kinase A (Homo sapiens) (UniProt O14965)
T1 sequence (whole entry): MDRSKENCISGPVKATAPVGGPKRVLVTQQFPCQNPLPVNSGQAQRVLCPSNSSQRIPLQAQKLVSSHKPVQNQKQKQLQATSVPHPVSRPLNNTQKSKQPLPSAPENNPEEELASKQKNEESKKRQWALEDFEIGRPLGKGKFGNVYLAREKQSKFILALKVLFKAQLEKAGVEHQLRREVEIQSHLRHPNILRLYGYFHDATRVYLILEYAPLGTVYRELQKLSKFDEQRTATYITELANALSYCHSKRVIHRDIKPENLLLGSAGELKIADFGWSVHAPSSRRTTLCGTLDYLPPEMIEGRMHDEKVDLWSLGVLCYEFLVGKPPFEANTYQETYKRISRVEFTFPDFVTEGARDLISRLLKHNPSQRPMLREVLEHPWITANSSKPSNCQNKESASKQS

[8] = target: T2, Transcription intermediary factor 1-alpha (Homo sapiens) (UniProt O15164)
T2 sequence (whole entry): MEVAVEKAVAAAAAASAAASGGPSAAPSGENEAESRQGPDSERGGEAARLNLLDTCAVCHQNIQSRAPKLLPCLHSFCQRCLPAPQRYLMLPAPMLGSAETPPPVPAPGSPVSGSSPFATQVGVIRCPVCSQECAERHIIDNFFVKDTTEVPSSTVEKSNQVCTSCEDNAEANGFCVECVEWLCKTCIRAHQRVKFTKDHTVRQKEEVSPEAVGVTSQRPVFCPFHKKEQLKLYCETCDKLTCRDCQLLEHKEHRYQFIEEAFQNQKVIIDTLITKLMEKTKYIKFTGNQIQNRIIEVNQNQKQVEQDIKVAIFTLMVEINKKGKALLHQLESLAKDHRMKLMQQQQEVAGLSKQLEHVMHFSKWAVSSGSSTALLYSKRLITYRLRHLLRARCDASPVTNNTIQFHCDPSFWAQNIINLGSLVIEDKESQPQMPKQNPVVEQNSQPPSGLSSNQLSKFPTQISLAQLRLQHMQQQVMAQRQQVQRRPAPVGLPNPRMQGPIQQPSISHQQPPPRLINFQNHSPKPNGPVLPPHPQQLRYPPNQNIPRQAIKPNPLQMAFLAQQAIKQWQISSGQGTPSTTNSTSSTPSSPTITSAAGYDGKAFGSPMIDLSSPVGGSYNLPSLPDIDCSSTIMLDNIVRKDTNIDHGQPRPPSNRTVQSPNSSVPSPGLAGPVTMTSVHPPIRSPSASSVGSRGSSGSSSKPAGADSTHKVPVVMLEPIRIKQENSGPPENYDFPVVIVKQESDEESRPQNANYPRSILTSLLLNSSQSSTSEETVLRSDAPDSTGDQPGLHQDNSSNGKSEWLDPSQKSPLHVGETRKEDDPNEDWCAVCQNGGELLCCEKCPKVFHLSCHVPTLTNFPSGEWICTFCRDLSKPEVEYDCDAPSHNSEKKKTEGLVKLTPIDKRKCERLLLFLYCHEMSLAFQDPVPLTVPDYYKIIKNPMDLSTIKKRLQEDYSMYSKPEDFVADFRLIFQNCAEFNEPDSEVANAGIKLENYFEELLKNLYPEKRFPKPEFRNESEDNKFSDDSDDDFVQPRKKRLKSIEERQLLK

Chain of Mitogen-activated protein kinase 1 (Homo sapiens) (P28482 whole entry): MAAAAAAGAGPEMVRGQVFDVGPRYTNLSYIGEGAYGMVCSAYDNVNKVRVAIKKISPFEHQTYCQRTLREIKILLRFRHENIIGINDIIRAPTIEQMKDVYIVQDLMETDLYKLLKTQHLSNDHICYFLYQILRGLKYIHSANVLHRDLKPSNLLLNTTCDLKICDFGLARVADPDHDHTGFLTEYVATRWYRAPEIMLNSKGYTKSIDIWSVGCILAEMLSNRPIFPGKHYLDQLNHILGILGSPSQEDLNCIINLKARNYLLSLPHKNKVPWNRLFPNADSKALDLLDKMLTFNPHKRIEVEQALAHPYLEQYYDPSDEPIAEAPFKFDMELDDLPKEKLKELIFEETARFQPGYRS
Chain of Glycogen synthase kinase-3 beta (Homo sapiens) (P49841 whole entry, looked up): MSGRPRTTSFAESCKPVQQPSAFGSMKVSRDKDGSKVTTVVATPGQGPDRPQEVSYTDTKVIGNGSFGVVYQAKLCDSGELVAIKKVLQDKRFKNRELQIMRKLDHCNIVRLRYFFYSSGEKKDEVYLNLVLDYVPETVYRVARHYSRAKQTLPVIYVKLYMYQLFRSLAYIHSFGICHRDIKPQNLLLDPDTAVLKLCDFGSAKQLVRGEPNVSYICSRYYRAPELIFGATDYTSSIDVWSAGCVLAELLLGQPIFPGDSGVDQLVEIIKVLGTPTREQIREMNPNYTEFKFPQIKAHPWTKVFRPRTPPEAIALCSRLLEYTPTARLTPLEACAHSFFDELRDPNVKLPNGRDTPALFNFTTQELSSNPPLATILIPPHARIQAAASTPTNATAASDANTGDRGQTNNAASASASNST
Chain of Tyrosine-protein kinase ABL1 (Homo sapiens) (P00519 whole entry): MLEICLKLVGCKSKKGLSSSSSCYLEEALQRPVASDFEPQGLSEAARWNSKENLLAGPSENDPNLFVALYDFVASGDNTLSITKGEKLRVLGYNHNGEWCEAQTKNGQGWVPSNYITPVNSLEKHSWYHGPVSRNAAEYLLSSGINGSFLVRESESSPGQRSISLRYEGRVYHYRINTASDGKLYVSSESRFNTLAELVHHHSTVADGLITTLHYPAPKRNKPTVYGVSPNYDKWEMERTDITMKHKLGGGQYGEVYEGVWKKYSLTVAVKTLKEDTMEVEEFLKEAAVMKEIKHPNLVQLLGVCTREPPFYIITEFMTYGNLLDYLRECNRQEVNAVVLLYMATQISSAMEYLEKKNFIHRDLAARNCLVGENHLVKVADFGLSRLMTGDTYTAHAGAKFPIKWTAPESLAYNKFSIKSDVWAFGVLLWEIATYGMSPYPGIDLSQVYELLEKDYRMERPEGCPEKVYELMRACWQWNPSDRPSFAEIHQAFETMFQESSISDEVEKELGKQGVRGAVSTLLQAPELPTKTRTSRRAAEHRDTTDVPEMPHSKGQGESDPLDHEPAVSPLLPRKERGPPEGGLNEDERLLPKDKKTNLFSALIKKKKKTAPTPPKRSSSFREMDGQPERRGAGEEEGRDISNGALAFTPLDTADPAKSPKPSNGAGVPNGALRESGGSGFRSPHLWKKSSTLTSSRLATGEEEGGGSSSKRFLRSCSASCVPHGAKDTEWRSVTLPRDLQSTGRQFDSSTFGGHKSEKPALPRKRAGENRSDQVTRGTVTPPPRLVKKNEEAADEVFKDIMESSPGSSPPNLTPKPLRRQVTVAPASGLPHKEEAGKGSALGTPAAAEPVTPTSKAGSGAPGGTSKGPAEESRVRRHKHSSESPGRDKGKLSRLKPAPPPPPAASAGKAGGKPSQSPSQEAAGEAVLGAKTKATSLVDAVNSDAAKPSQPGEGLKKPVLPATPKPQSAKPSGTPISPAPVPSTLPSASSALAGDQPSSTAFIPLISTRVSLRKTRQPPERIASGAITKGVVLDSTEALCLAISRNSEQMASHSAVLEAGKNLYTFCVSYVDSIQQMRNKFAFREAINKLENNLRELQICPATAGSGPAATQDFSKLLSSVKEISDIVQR
Chain of Casein kinase I isoform delta (Homo sapiens) (P48730 whole entry, looked up, canonical isoform): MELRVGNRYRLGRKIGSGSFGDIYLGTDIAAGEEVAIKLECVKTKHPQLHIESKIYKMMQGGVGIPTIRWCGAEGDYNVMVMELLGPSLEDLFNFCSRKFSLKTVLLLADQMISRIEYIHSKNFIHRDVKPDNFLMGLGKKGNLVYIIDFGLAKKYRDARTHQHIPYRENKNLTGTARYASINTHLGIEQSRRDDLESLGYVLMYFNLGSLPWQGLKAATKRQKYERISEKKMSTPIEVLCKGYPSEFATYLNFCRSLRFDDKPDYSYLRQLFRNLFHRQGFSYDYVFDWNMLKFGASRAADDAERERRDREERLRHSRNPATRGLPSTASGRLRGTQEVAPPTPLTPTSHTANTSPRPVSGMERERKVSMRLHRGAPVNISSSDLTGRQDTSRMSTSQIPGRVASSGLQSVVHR

| SMILES | ΔTm [1] | ΔTm [2] | ΔTm [3] | ΔTm [4] | ΔTm [5] | ΔTm [6] | ΔTm [7] | ΔTm [8] |
| --- | --- | --- | --- | --- | --- | --- | --- | --- |
| CCCCCn1c(C)c(C(=O)c2cccc3ccccc23)c2ccccc21 | 0.2 °C | -0.88 °C | 0.76 °C | 0.04 °C | -0.36 °C | 0.95 °C | -2.46 °C | 0.22 °C |
| CC(C)=C[C@H]1C[C@H](C)[C@]2(CC[C@]3(C)C[C@H]4[C@H](C(=O)C[C@@]4(C)O)/C(C=O)=C\C[C@H]32)O1 | -0.34 °C | -1.06 °C | -0.29 °C | -0.36 °C | -0.53 °C | -0.16 °C | -1.12 °C | -1.12 °C |
| N[C@H]1CC[C@H](N[C@@H]2C[C@H]2c2ccccc2)CC1 | 0.04 °C | -1.89 °C | 0.04 °C | -0.14 °C | -0.74 °C | 0 °C | -1.42 °C | 0.93 °C |
| COc1ccc(C(CN(C)C)C2(O)CCCCC2)cc1 (stereo not drawn) | 0.51 °C | -2.55 °C | -0.01 °C | -0.1 °C | -0.27 °C | 0.12 °C | -1.68 °C | -0.25 °C |
| CCOC(=O)c1ccc(-c2ccc(OC(=O)N(C)Cc3cccc(-c4ccncc4)c3)cc2)cc1 | 1.38 °C | -2.49 °C | 0.29 °C | -0.29 °C | -4.12 °C | 0.21 °C | -1.65 °C | -0.65 °C |
| O=C1C(P(=O)(O)O)CCCN1O (stereo not drawn) | 0.38 °C | -1.37 °C | 0.09 °C | -0.23 °C | -1.56 °C | 0.01 °C | -2.37 °C | -0.05 °C |
| CS(=O)(=O)Nc1ccc(-c2coc3cc(OCc4cccc(C(=O)O)c4)ccc3c2=O)cc1 | -0.03 °C | 0.08 °C | 0.07 °C | -0.49 °C | -0.46 °C | 0.64 °C | -0.26 °C | 0.89 °C |
| COc1cc(O)c2c(c1)/C=C\C[C@H](O)[C@H](O)C(=O)/C=C\C[C@H](C)OC2=O | 6.88 °C | -0.9 °C | 0 °C | 0.3 °C | 0 °C | 0 °C | 0 °C | -0.14 °C |
| CCO/N=C1\c2ccccc2-c2nc(C#N)c(C#N)nc21 | 0.39 °C and 0.29 °C | -1.18 °C and -1.1 °C | 0.59 °C and 0.08 °C | -1.52 °C and -1.06 °C | 0.4 °C and -0.71 °C | -0.11 °C and -0.98 °C | -2.42 °C and -1.91 °C | 0.92 °C and 0.33 °C |
| O=C1Cc2cc(C(=O)N[C@@H]3C[C@H]4CC[C@@H](C3)N4S(=O)(=O)CC3CCN(CCCC(F)(F)F)CC3)c(Cl)cc2N1 | -0.02 °C | -1.65 °C | 0.34 °C | 0.08 °C | -1.14 °C | -0.31 °C | -0.32 °C | -1.38 °C |
| COc1cn(-c2ccc(-n3cccn3)cc2F)nc(-c2ccnn2-c2ccccc2)c1=O | 0.53 °C | 0.2 °C | 1.24 °C | 0.13 °C | 0.96 °C | 0.22 °C | -1.86 °C | -0.41 °C |
